Data on 40 compounds can be found in PubChem BioAssay (Tox21).

Inconclusive results are not listed. A call without a number means that no potency is given here. Unmarked numbers belong to inactive results. Calls of active or inactive are those of the source. Calls come from the whole dose curve.

Sequence of Beta-2 adrenergic receptor (Homo sapiens) (P07550 whole entry, looked up): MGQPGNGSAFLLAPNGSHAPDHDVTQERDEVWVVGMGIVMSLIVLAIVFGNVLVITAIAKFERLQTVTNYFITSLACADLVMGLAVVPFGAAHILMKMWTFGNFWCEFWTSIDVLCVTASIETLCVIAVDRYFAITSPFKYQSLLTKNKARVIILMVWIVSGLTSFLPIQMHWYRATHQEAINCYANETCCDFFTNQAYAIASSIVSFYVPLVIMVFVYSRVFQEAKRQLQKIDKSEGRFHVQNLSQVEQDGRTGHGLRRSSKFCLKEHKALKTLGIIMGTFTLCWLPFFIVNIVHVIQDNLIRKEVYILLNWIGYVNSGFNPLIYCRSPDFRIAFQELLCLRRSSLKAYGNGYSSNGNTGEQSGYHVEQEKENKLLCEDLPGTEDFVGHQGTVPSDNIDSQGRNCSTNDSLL

The target of this experiment is Beta-2 adrenergic receptor (Homo sapiens) (UniProt P07550). Kind of experiment: Adrenergic beta2 receptor (ADRB2) small molecule agonists, cell-based qHTS assay (AID 1963593). As to conditions: CHO-ADRB2 cells, cAMP HTRF, 30 min; series mostly up to 92.4 µM. An excerpt:
National Center for Advancing Translational Sciences [NCATS]
Division of Preclinical Innovation [DPI]
U.S. Environmental Protection Agency [EPA]
National Institutes of Environmental Health Sciences [NIEHS]
National Toxicology Program [NTP]
U.S. Food and Drug Administration [FDA]
Beta adrenergic receptors (Beta-ARs) belong to the G-protein coupled receptor (GPCR) superfamily, includes three subtypes - beta1, beta2, and beta3. Beta1-AR is the predominant receptor subtype expressed in the heart, and beta2-AR is expressed in the kidney, lung, blood vessel and in the heart, and beta3 is found in the adipocytes. Beta1 and 2 ARs couple to Gs protein and elevate cyclic adenosine mono phosphate (cAMP), which activates protein kinase A and leads to the downstream signaling responsible for the physiological actions. Beta-AR agonists or antagonists are the most prescribed therapeutic agents for heart failure and asthma, and these were one of the first target receptors for the rational drug design. Tox21 10K compound library was screened using the cAMP-Gs dynamic assay (Cisbio Bioassays, Shelton, CT) to identify agonists/antagonists of the Gs-coupled human adrenergic, beta2 receptor (ADRB2) in the CHO-ADRB2 cell line (Codex BioSolutions, Inc. Gaithersburg, MD), which stably over-expresses ADRB2. The principle of cAMP-Gs dynamic assay is based on HTRF technology, which facilitates the fluorescence resonance energy transfer (FRET) between donor Europium cryptate and acceptor d2-labeled cAMP. The cAMP generated within cells competes with the red acceptor, d2-labled cAMP, for binding to the monoclonal anti-cAMP-cryptate (Europium donor). An increase in intracellular cAMP leads to the disruption of FRET signal, and the signal is inversely proportional to the cAMP concentration. Isoproterenol HCl (Sigma-Aldrich, St. Louis, MO) was used as a positive control in the screening.
Tox21 Assay Protocol Summary:
CHO-ADRB2 cells were dispensed at 1,000/well in 4uL assay medium into white/solid 1536-well plates (Greiner Bio-One North America Inc., Monroe, NC) using a Multidrop Combi dispenser (ThermoFisher Scientific, Waltham, MA). The assay plates were incubated at 37C and 5% CO2 for an overnight (18-20hr). Then positive control and test compounds dissolved in DMSO were transferred to the assay plates at 23nL using a Pintool station (Wako, San Diego, CA). Following the compound and positive control transfer, 1uL stimulation mix containing 100uM IBMX and 25uM Ro-20-1724 was added to each well of the assay plates using BioRAPTR Flying Reagent Dispenser (FRD, Beckman Coulter, Brea, CA). The assay plates were incubated at room temperature for 0.5hr. Then 2.5ul each d2-labled cAMP and anti-cAMP-cryptate solutions were added separately to each well of the assay plates using an FRD and the assay plates were incubated at room temperature for 1hr.
(qHTS replaces the single test concentration by a dilution series.)
In the case of `CS(=O)(=O)c1ccc(Cl)cc1`, the Potency entry is “inactive”. With `CCCCC(CC)COC(=O)c1ccc(O)cc1` (stereo not given), the Potency result is “inactive”. For the compound `CC(C)C(=O)C(C)C`, the Potency entry was “inactive”. As to `CC[C@]1(O)C[C@@H]2CN(CCc3c([nH]c4ccccc34)[C@@](C(=O)OC)(c3cc4c(cc3OC)N(C)[C@H]3[C@@](O)(C(=O)OC)[C@H](OC(C)=O)[C@]5(CC)C=CCN6CC[C@]43[C@@H]65)C2)C1`, the Potency entry is “inactive”. Consider `COC(=O)c1cc(Cl)c(NC(C)=O)cc1OC`, for which the Potency entry is “inactive”.

With `CC(C)CC(O)CC(C)C`, the Potency entry is “inactive”.

On to `CC(=O)OCCCc1ccccc1`, for which the Potency entry was “inactive”. As for `CC[C@H]1CN2CCc3cc(OC)c(OC)cc3[C@@H]2C[C@@H]1C[C@H]1NCCc2cc(OC)c(OC)cc21`, the Potency entry was “inactive”. Consider `CC1=C(O)C(=O)OC1C` (stereo not given), for which the Potency result was “inactive”. Consider `C=C[C@H]1CN2CC[C@H]1C[C@@H]2[C@@H](O)c1ccnc2ccc(OC)cc12`, for which the Potency result is “inactive”.

Turning to `COc1cc(C)c(Cc2cnc(N)nc2N)cc1OC`, the Potency entry is “inactive”. For the compound `Cl/C(=C\n1cncn1)c1ccc(Cl)cc1Cl`, the Potency entry is “inactive”. On to `O=c1[nH]c(=O)c2cn[nH]c2[nH]1`, for which the Potency result was “inactive”. On the same count and under the same terms, the same measure for `Cc1ccccc1OCC1CO1` (stereo not given): “inactive”; for `COC(=O)Cc1cccc2ccccc12`: “inactive”. Take `Cc1cc(C)c(C)c(O)c1`: the Potency entry was “inactive”. With `Nc1ccc2c(S(=O)(=O)O)cccc2c1S(=O)(=O)O`, the Potency result was “inactive”. Turning to `CC1=NN(c2ccc(S(=O)(=O)O)cc2)C(=O)C1`, the Potency entry was “inactive”. As to `OCCCC1CCCCC1`, the Potency entry was “inactive”. With `O=S(=O)(O)CCCN1CCOCC1`, the Potency entry was “inactive”. In the case of `NC[C@H]1O[C@H](O[C@H]2[C@H](O)[C@@H](O[C@H]3O[C@H](CO)[C@@H](O)[C@H](N)[C@H]3O)[C@H](N)C[C@@H]2N)[C@H](N)[C@@H](O)[C@@H]1O`, the activation is 1.3% [at 19 µM].

Take `CCCCOC(=O)[C@H](C)O`: the Potency result is “inactive”. As for `C[C@@H](O)[C@H]1C(=O)N2C(C(=O)O)=C(SCCN=CN)C[C@H]12`, the Potency entry was “inactive”. Still for that read-out and setting: with `CCCc1ccc(N)cc1` the entry was “inactive”; with `O=C(Nc1ccc([N+](=O)[O-])cc1)Nc1ccc([N+](=O)[O-])cc1` (tested in a mixture with another compound), “inactive”; with `O=C(O)c1cccc(C(F)(F)F)c1`, “inactive”. `O=C(O)CNC(=O)c1ccccc1I`: the Potency entry was “inactive”.

Regarding `Nc1ccc(S(=O)(=O)Nc2ccc(Cl)nn2)cc1`, the Potency entry is “inactive”. On the same count and under the same terms, with `CN/C(=C\[N+](=O)[O-])NCCSCc1ccc(CN(C)C)o1` the entry was “inactive”; with `COc1ccc(Br)c(C)c1`, “inactive”.

For the compound `COC(=O)N[C@H](C(=O)N[C@@H](Cc1ccccc1)[C@@H](O)CN(Cc1ccc(-c2ccccn2)cc1)NC(=O)[C@@H](NC(=O)OC)C(C)(C)C)C(C)(C)C`, the Potency result is “inactive”. On to `CCOc1cc(NC(C)=O)ccc1C(=O)OC`, for which the Potency result was “inactive”. `O=C1CC(c2ccc(Cl)cc2)CC(=O)N1`: the Potency result is “inactive”. For the compound `CN(Cc1cnc2nc(N)nc(N)c2n1)c1ccc(C(=O)N[C@@H](CCC(=O)O)C(=O)O)cc1`, the Potency entry was “inactive”. Same read-out and setting: with `COc1ccccc1C=O` the entry was “inactive”; with `C=CCCCCCCCCC(=O)OCCCC`, “inactive”; with `CCCCCCCCCCCCCCCC(=O)NCCO`, “inactive”. In the case of `COCCOCCOCCOCCOC`, the Potency result is “inactive”.

With `Oc1ccc(OCc2ccccc2)cc1`, the Potency entry is “inactive”. As for `CCCCCCCC(OC)OC`, the Potency entry is “inactive”.
